{"source": "PubChem BioAssay AID651597", "about": "(National Center for Advancing Translational Sciences (NCATS), 2012)", "note": "The campaign covered roughly 1,100 compounds. About 390 (35%) were called active. Inconclusive results (about 30%) are left out. Calls follow the shape of the dose curve; as a rule, active = well fitted inhibition curve with a large enough effect; inconclusive = small, poorly fitted or top-dose-only effect; inactive = flat fitted curve, though single readings scatter. The list shows a part of the results. Potency is read from the fitted curve at half-maximal effect."}
{"biological_target": "Luciferin 4-monooxygenase (Photinus pyralis) (UniProt P08659)", "test": "qHTS of Nrf2 Activators: Hit Validation in Secondary FLuc Assay; also: nearly all actives have a fitted effect of over 65% in size", "conditions": "firefly luciferase inhibition counter-screen, luminescence; series mostly up to 57.5 µM", "in_short": "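Counter-screen on purified firefly luciferase with ATP and D-luciferin at Km concentrations; compounds flagged if they inhibit the enzyme, indicating possible reporter stabilization rather than ARE activation.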"}
{"smiles": "CN(N=Cc1ccccc1O)c1ccc2ccccc2n1", "Potency": "0.849 µM (active)"}
{"smiles": "COc1ccc(Sc2cnn(-c3ccccc3)c(=O)c2Cl)cc1", "Potency": "inactive"}
{"smiles": "COc1ccc(O)c(-c2cc(-c3ccccc3Cl)[nH]n2)c1", "Potency": "6.01 µM (active)"}
{"smiles": "Cc1ccc(Nc2nc(C(N)=O)c(NC(=O)c3ccccc3Br)s2)cc1", "Potency": "13.5 µM (active)"}
{"smiles": "Cc1c(CN(C)C)c2c(n1C)C(=O)c1ccc(Br)cc1-2", "Potency": "inactive"}
{"smiles": "Cc1c(C(=O)NCc2ccco2)oc2c(Cl)cccc12", "Potency": "inactive"}
{"smiles": "O=C1CC(C(=O)Nc2ccc(Cl)c(Cl)c2)S/C(=N\\N=C\\c2ccco2)N1", "note": "(stereo not given)", "Potency": "inactive"}
{"smiles": "CSc1nc(Oc2ccc3ccccc3c2)c2sccc2n1", "Potency": "inactive"}
{"smiles": "c1coc(CSc2ncnc3c2oc2ccccc23)c1", "Potency": "5.36 µM (active)"}
{"smiles": "Cc1ccc2[nH]c(=O)c3cc(C(=O)N(C)Cc4ccco4)sc3c2c1", "Potency": "12 µM (active)"}
{"smiles": "S=c1[nH]nc(-c2ccco2)n1/N=C/c1ccccc1", "Potency": "inactive"}
{"smiles": "O=c1cc(-c2ccco2)nc(SCc2cccc(Cl)c2)[nH]1", "Potency": "inactive"}
{"smiles": "O=C(N/N=C/C(Br)=C/c1ccccc1)c1ccc([N+](=O)[O-])cc1", "Potency": "inactive"}
{"smiles": "Cc1ccc(-c2nc(C=Nc3ccc(O)cc3)c(O)o2)cc1", "Potency": "2.69 µM (active)"}
{"smiles": "CC(=O)c1cc2c(cc1NC(=O)CSc1nc3ccccc3o1)OCO2", "Potency": "inactive"}
{"smiles": "Cn1c(CC2C(=O)Nc3ccc(Br)cc32)nc2ccccc2c1=O", "note": "(stereo not given)", "Potency": "inactive"}
{"smiles": "O=C(C=Cc1ccccc1Cl)c1ccccc1", "Potency": "0.953 µM (active)"}
{"smiles": "Cc1cc(C)c2c(NC(=S)NC(=O)c3ccccc3)nn(C)c2n1", "Potency": "inactive"}
{"smiles": "O=C(O)c1ccc2c(=O)n3c(nc2c1)/C(=C/c1cccc(Cl)c1Cl)CC3", "Potency": "inactive"}
{"smiles": "Cc1ccc(Sc2cnn(-c3ccccc3)c(=O)c2Cl)cc1", "Potency": "inactive"}
{"smiles": "O=C(c1ccc(S(=O)(=O)Cc2ccccc2Cl)c([N+](=O)[O-])c1)N1CCOCC1", "Potency": "inactive"}
{"smiles": "COc1ccc(/C=C2/CCCC(CN(C)C)C2=O)cc1", "note": "(stereo not given)", "Potency": "3.38 µM (active)"}
{"smiles": "Clc1nc(NCc2ccco2)nc(N2CCCCC2)n1", "Potency": "inactive"}
{"smiles": "O=C1c2cccc3cccc(c23)C(=O)N1Cc1ccco1", "Potency": "inactive"}
{"smiles": "COc1cc(OCc2ccccc2)c(C(=O)/C=C/c2ccc3c(c2)OCO3)c(OC)c1OC", "Potency": "inactive"}
{"smiles": "CCOc1cc2ccccc2cc1C(=O)Nc1ccccn1", "Potency": "5.36 µM (active)"}
{"smiles": "CCc1nc(Nc2cccc(F)c2)c2oc3ccccc3c2n1", "Potency": "inactive"}
{"smiles": "O=C(Nc1ccccc1F)c1cc(-c2ccco2)nc2ccccc12", "Potency": "10.7 µM (active)"}
{"smiles": "O=C(NC(=S)Nc1cc(C(F)(F)F)ccc1Cl)c1ccccc1", "Potency": "inactive"}
{"smiles": "Cc1cc(Br)ccc1NC(=O)CNC(=O)Cn1ncc(Cl)c(Cl)c1=O", "Potency": "inactive"}
{"smiles": "Brc1cc(Br)c2nc(-c3cccs3)ccc2c1", "Potency": "3.01 µM (active)"}
{"smiles": "Cn1cc([N+](=O)[O-])c(C(=O)Nc2ccc(-c3nc4ccccc4o3)cc2)n1", "Potency": "8.49 µM (active)"}
{"smiles": "O=C1NC(=Nc2ccccc2)S/C1=C\\c1ccccc1", "Potency": "7.57 µM (active)"}
{"smiles": "CC(C)N(C(=O)COC(=O)c1ccccc1C(=O)c1ccc(Cl)c([N+](=O)[O-])c1)C(C)C", "Potency": "inactive"}
{"smiles": "Cc1nc(NCc2ccco2)nc2c1C(=O)CC(C)C2", "note": "(stereo not given)", "Potency": "inactive"}
{"smiles": "O=C(CSc1cccc[n+]1[O-])Nc1cc([N+](=O)[O-])ccc1Cl", "Potency": "inactive"}
{"smiles": "O=C(Nc1nccs1)c1cc(-c2ccco2)nc2ccccc12", "Potency": "6.01 µM (active)"}
{"smiles": "O=C(NCc1ccco1)c1cccnc1-c1nc2ccccc2s1", "Potency": "10.7 µM (active)"}
{"smiles": "O=C(/C=C/c1ccco1)Nc1cccc2cccnc12", "Potency": "4.78 µM (active)"}
{"smiles": "Oc1[nH]c2ccccc2c1N=NC(=S)N1CCOCC1", "Potency": "9.53 µM (active)"}
{"smiles": "COC(=O)c1sccc1NC(=O)c1c(C)noc1C", "Potency": "inactive"}
{"smiles": "O=C(Nc1nc(=O)c2ccccc2s1)c1ccccc1", "Potency": "1.07 µM (active)"}
{"smiles": "Cc1nc(C)c(C(=O)N/N=C/c2ccco2)s1", "Potency": "inactive"}
{"smiles": "COc1cc(-c2noc(-c3cccs3)n2)cc(OC)c1OC", "Potency": "inactive"}
{"smiles": "C=CCSc1nccc(-c2cc(Cl)sc2Cl)n1", "Potency": "inactive"}
{"smiles": "O=C1/C(=C/c2ccccc2O)SC(=S)N1Cc1cccnc1", "Potency": "16.9 µM (active)"}
{"smiles": "COc1ccccc1NC(=O)c1nc(S(=O)(=O)Cc2ccccc2)ncc1Cl", "Potency": "2.69 µM (active)"}
{"smiles": "CCOC(=O)c1ccccc1N/C=C/C(=O)c1ccccc1", "Potency": "10.7 µM (active)"}
{"smiles": "Oc1c(-c2cc(-c3ccco3)[nH]n2)ccc2ccccc12", "Potency": "0.953 µM (active)"}
{"smiles": "O=c1c2ccccc2oc2ccc(-c3ccc4cc[nH]c4c3)cc12", "Potency": "0.135 µM (active)"}
{"smiles": "Cc1nc2nc(-c3ccccc3)nn2c(C)c1Cl", "Potency": "3.38 µM (active)"}
{"smiles": "O=C(/C=C/c1ccco1)Nc1cccnc1Cl", "Potency": "6.01 µM (active)"}
{"smiles": "COc1ccccc1NC(=O)CSc1ccc(-c2ccco2)nn1", "Potency": "15.1 µM (active)"}
{"smiles": "N#C/C(=C\\c1c(Oc2ccc(Cl)cc2)nc2ccccn2c1=O)C(=O)NC1CCS(=O)(=O)C1", "note": "(stereo not given)", "Potency": "inactive"}
{"smiles": "Nn1c(-c2ccccc2)nc2cc(Cl)ccc2c1=O", "Potency": "inactive"}
{"smiles": "COC(=O)c1sccc1NC(=O)c1ccc(Br)s1", "Potency": "inactive"}
{"smiles": "Cc1csc(NC(=O)c2cc(-c3ccco3)nc3ccccc23)n1", "Potency": "5.36 µM (active)"}
{"smiles": "O=S(=O)(c1ccc(F)cc1)c1snnc1-c1ccccc1", "Potency": "inactive"}
{"smiles": "Cc1cc(O)cc2c1C(=O)/C(=C/c1ccco1)O2", "Potency": "2.39 µM (active)"}
{"smiles": "Cc1cccc(CC2S/C(=N/N=C/c3ccco3)NC2=O)c1", "note": "(stereo not given)", "Potency": "inactive"}
{"smiles": "O=C(Oc1cccc(-c2cnc3ccccc3n2)c1)c1ccco1", "Potency": "10.7 µM (active)"}
{"smiles": "O=C(CSc1nnc2c(n1)[nH]c1ccccc12)NCc1ccco1", "Potency": "19 µM (active)"}
{"smiles": "O=C(/C=C/c1ccccc1)Nc1ncn[nH]1", "Potency": "10.7 µM (active)"}
{"smiles": "COc1ccc([N+](=O)[O-])cc1C1NN=C(c2ccccc2O)S1", "note": "(stereo not given)", "Potency": "8.49 µM (active)"}
{"smiles": "CS(=O)(=O)Cc1nc2ccccc2oc1=O", "Potency": "inactive"}
{"smiles": "Cc1ccc(-n2nc3c([n+]2[O-])CCc2c-3no[n+]2[O-])cc1", "Potency": "inactive"}
{"smiles": "O=C(NCc1ccco1)c1n[nH]c(=O)c2ccccc12", "Potency": "inactive"}
{"smiles": "Cc1ccc(Cc2c(-c3ccco3)nc3c(C)cc(Br)cn23)cc1", "Potency": "5.36 µM (active)"}
{"smiles": "Cc1cccc(N=C/C(C(=O)C(F)(F)F)=C(\\O)c2ccco2)c1", "Potency": "10.7 µM (active)"}
{"smiles": "CC1(C)CC[C@]2(C(=O)n3ccnc3)CC[C@]3(C)[C@H](C(=O)C=C4[C@@]5(C)C=C(C#N)C(=O)C(C)(C)[C@@H]5CC[C@]43C)[C@@H]2C1", "Potency": "0.478 µM (active)"}
{"smiles": "COc1cccc(NC(=O)c2cc(Cl)nnc2Cl)c1", "Potency": "inactive"}
{"smiles": "Cn1c(=O)oc2cc(NC(=O)CCl)ccc21", "Potency": "inactive"}
{"smiles": "O=C(Nc1ccc2ccccc2c1)c1ccc(Br)o1", "Potency": "1.2 µM (active)"}
{"smiles": "O=C(Nc1ccccc1[N+](=O)[O-])C1COc2ccccc2O1", "note": "(stereo not given)", "Potency": "3.01 µM (active)"}
{"smiles": "O=C(CC1S/C(=N/N=C/c2ccco2)NC1=O)Nc1ccccc1", "note": "(stereo not given)", "Potency": "inactive"}
{"smiles": "CN(C)CCNC(=O)c1cccc2ccc(-c3ccc(-c4ccccc4)cc3)nc12", "Potency": "inactive"}
{"smiles": "O=[N+]([O-])c1ccccc1S(=O)c1ccccc1[N+](=O)[O-]", "Potency": "inactive"}
{"smiles": "O=C1C(Cl)=C(N2CCN(c3ccccc3[N+](=O)[O-])CC2)C(=O)c2ccccc21", "Potency": "1.2 µM (active)"}
{"smiles": "Cc1cccc(C)c1NC(=S)NC(=O)c1cccc(Cl)c1", "Potency": "inactive"}
{"smiles": "CS(=O)(=O)c1nc(S(=O)(=O)c2ccc(Cl)cc2)c(N2CCOCC2)s1", "Potency": "inactive"}
{"smiles": "COC(=O)c1sccc1NC(=O)c1ccccc1", "Potency": "inactive"}
{"smiles": "CCc1c(C)sc(NC(=O)c2ccco2)c1C#N", "Potency": "12 µM (active)"}
{"smiles": "CN1C2CCC1/C(=C\\c1ccc(F)cc1)C(=O)/C2=C/c1ccc(F)cc1", "Potency": "inactive"}
{"smiles": "C(=N\\Nc1nc2ccccc2[nH]1)/c1c[nH]c2ccccc12", "Potency": "1.35 µM (active)"}
{"smiles": "O=C(/C(C=Nc1cccc(C(F)(F)F)c1)=C(/O)c1ccco1)C(F)(F)F", "Potency": "13.5 µM (active)"}
{"smiles": "c1ccc(-c2noc(-c3cccnc3)n2)cc1", "Potency": "3.01 µM (active)"}
{"smiles": "O=C(/C(C=Nc1ccc(F)cc1)=C(/O)c1ccco1)C(F)(F)F", "Potency": "10.7 µM (active)"}
{"smiles": "CC(=O)COc1ccc2c(c1C)O/C(=C\\c1ccco1)C2=O", "Potency": "0.601 µM (active)"}
{"smiles": "Cc1cc(C)c2oc(-c3ccc(C)c(NC(=O)/C=C/c4ccco4)c3)nc2c1", "Potency": "2.39 µM (active)"}
{"smiles": "O=[N+]([O-])c1cccc(-c2nc(-c3ccccn3)no2)c1", "Potency": "1.9 µM (active)"}
{"smiles": "O=C(Nc1ccc(N2CCN(C(=O)c3ccc(Cl)cc3)CC2)cc1)c1ccc([N+](=O)[O-])o1", "Potency": "inactive"}
{"smiles": "Cc1ccc(Cn2c(/C=C/c3ccco3)nc3ccccc32)cc1", "Potency": "6.01 µM (active)"}
{"smiles": "CC(C)(C)/C(O)=C/c1nc2cc(Cl)ccc2oc1=O", "Potency": "inactive"}
{"smiles": "CC(=O)Nc1ccc(O)c(-c2nc3ccccc3s2)c1", "Potency": "2.13 µM (active)"}
{"smiles": "O=C(Nc1ccccc1)c1cc([N+](=O)[O-])ccc1Cl", "Potency": "inactive"}
{"smiles": "CC(=O)Nc1nc2cccc([N+](=O)[O-])c2s1", "Potency": "inactive"}
{"smiles": "Cc1cc(C(=O)Nc2cc(Br)ccc2O)on1", "Potency": "inactive"}
{"smiles": "O=C(NN=Cc1cccc([N+](=O)[O-])c1)c1cccc2ccccc12", "Potency": "inactive"}
{"smiles": "COCCNc1ccc(-c2nc(-c3ccco3)no2)cc1[N+](=O)[O-]", "Potency": "0.478 µM (active)"}
{"smiles": "O=C(c1ccc([N+](=O)[O-])o1)N1CCN(c2nc3c(Cl)cccc3s2)CC1", "Potency": "inactive"}
{"smiles": "C/C(=N\\NC(=O)c1c[nH]c2ccccc12)c1ccco1", "Potency": "7.57 µM (active)"}
{"smiles": "C#CCSc1nnc(-c2sc3ccccc3c2Cl)o1", "Potency": "2.39 µM (active)"}
{"smiles": "COc1ccc(-c2csc3nc(-c4cccnc4)nc(Cl)c23)cc1OC", "Potency": "12 µM (active)"}
{"smiles": "CCn1c(=O)oc2cc(NC(=O)CCl)ccc21", "Potency": "inactive"}
{"smiles": "COc1ccccc1NC(=O)C(=O)Nc1ccccn1", "Potency": "1.69 µM (active)"}
